Measurements from the supplement of paper PMC11219838.
Values without a mark were called inactive.

system: Caenorhabditis elegans L1 (N2); assay: survival and reproduction score of C. elegans L1 (0: 0-10 living worms, 1: 11-20, 2: 21-50, 3: >50, 4: overgrown) (score 0-4); higher = more worms, less nematicidal, active = 1 or less; extreme values may be limits of the assay; settings: 60 µM; 6 days; temperature: 20 °C
Method in brief: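 In liquid NGM with E. coli HB101, approximately 20 synchronized C. elegans N2 L1s per 96-well well were exposed to compound at 60 µM final (0.6% v/v DMSO) for 6 days at 20 °C with shaking at 200 rpm in sealed plates. Survival and reproduction were judged under a dissection microscope as an ordinal rating of living worms per well. Ratings went from 0 (0–10 worms) to 4 (overgrown, starved) and were averaged over two biological replicates.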

Compound | survival and reproduction score
Cc1ccccc1CSc1nnc(-c2ccccc2Cl)o1 | 4
Cc1cc(OCc2nc(-c3ccccn3)no2)ccc1Cl | 4
Cc1cccc(-c2noc(-c3ccccc3F)n2)c1 | 4
COc1nc(-c2ccc(C)cc2)ccc1-c1noc(-c2cccc(C)c2)n1 | 4
O=C(CSc1nnc(-c2ccncc2)o1)Nc1cc(C(F)(F)F)ccc1Cl | 4
Cc1ccccc1OCc1nc(-c2cccc(C(F)(F)F)c2)no1 | 4
Cc1ccc(OCc2nc(-c3ccc(Cl)cc3)no2)cc1 | 4
COc1ccc(C(=O)CSc2nnc(-c3cccc4ccccc34)o2)cc1 | 4
COc1ccc(-c2nnc(SCc3cccc(C#N)c3)o2)cc1 | 4
Cc1cc(OCc2nc(-c3ccncc3)no2)ccc1Br | 4
Cc1ccccc1CSc1nnc(-c2ccncc2)o1 | 4
Cc1ccc(OCc2nc(-c3ccccc3Cl)no2)c(C)c1 | 4
Brc1cccc(-c2nc(-c3ccncc3)no2)c1 | 1 (active)
CC(Oc1ccccc1)c1nc(-c2cccnc2)no1 (centres undefined) | 4
Cc1ccc(-c2nc(-c3ccc4c(c3)OCO4)no2)cc1 | 4
COc1cccc(-c2noc(-c3cc(C)ccc3C)n2)c1 | 4
COc1cccc(-c2noc(-c3cccc(F)c3)n2)c1 | 4
O=C(CSc1nnc(-c2ccncc2)o1)Nc1ccc(Cl)cc1Cl | 4
Cc1ccccc1-c1noc(CSc2nc3ccccc3[nH]2)n1 | 4
Clc1ccc(OCc2nc(-c3ccccc3)no2)c(Cl)c1 | 0 (active)

Compound | survival and reproduction score
COc1cccc(-c2noc(COc3ccc(C)cc3C)n2)c1 | 4
Cc1cccc(-c2noc(COc3ccc(Cl)cc3)n2)c1 | 4
Cc1[nH]c2ccc(-c3nnc(SCC(=O)NCc4ccc(F)cc4)o3)cc2c1C | 4
Cc1ccc(OCc2nc(-c3cccnc3)no2)cc1C | 4
Fc1ccccc1-c1nc(-c2ccc(Cl)cc2)no1 | 1 (active)
COc1ccc(-c2noc(CSc3ccc(C)cc3)n2)cc1 | 4
Nc1nc(CSc2nnc(-c3ccccc3)o2)cs1 | 4
CC(C)c1ccc(NC(=O)CSc2nnc(-c3ccc(Br)cc3)o2)cc1 | 4
Cc1cccc(OCc2nc(-c3ccccc3Cl)no2)c1 | 4
CC(=O)Nc1cccc(-c2nnc(SCc3ccc(F)cc3)o2)c1 | 4
Cc1cccc(-c2noc(-c3ccccc3Cl)n2)c1 | 4
COc1ccccc1CC(=O)Nc1ccc(-c2noc(-c3ccc(Cl)cc3)n2)cc1 | 4
Cc1ccc(-c2nc(-c3ccccc3Cl)no2)c(Cl)c1 | 4
COc1ccc(CC(=O)Nc2ccc(-c3noc(-c4ccc(F)cc4)n3)cc2)cc1 | 4
CC(C)CCC(=O)Nc1ccccc1-c1nc(-c2ccccn2)no1 | 2
COc1ccc(-c2noc(COc3ccc(Br)cc3)n2)cc1 | 2
CC1CC(C)CN(C(=O)CSc2nnc(-c3ccccc3)o2)C1 (centres undefined) | 4
CC(C)Oc1ccc(-c2nc(-c3ccccn3)no2)cc1 | 0 (active)
COc1ccc(-c2nnc(SCC(=O)Nc3ccc(Cl)c(Br)c3)o2)cc1 | 4
